Reference: PubChem BioAssay AID1945 (The Scripps Research Institute Molecular Screening Center, 2009)
Among all 1,600 compounds or so, about 65 (4%) were called active. No stated cut-off is given here; in the data, active means inhibition above about 37%; inactive means the rest. The list is a sample of the results.

test: compounds displacing fluorescent DNA intercalator, artefact control for HCV NS3 helicase inhibitor project, biochemical, FID fluorescence, triplicate (AID 1945); conditions: DNA fluorescent intercalator displacement, at 7.9 µM, stronger effect = higher value;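 further: 0% = vehicle and 100% = reference compound; higher means more displacement of ethidium bromide from the DNA hairpin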

Compound | inhibition
CCC1C/C(=C/c2cccs2)C(=O)/C(=C/c2cccs2)C1 (configuration not stated) | -0.49% (inactive)
Cc1occc1C(=O)N/N=C/c1ccc(-c2cccc([N+](=O)[O-])c2)o1 | 1.25% (inactive)
O=C1C=CC(=O)N1c1ccc(N2CCCCC2)cc1 | 17% (inactive)
Cc1cc(N2C(=O)C(O)=C(C(=O)c3ccc(C)o3)C2c2ccc(OCc3ccccc3)cc2)no1 (configuration not stated) | -15.8% (inactive)
COc1ccc(/C=C/C(=O)c2cc(Br)ccc(=O)c2O)cc1 | 16.2% (inactive)
CCSc1nsc(NC(=O)Nc2cccc(C(C)=O)c2)n1 | 8.36% (inactive)
O=C(CCl)NNc1cccc(Cl)n1 | 11.2% (inactive)
COc1ccccc1N1CCN(C(=O)CCS(=O)(=O)c2ccc3c(c2)NC(=O)C(C)S3)CC1 (configuration not stated) | -36.4% (inactive)
Cc1cc(O)c(C(=O)/C=C/c2c(F)c(F)c(F)c(F)c2F)c(=O)o1 | 3.73% (inactive)
CC(=O)Nc1ccc(Nc2c3ccccc3nc3ccccc23)cc1 | 79.8% (active)
Clc1ccccc1CSc1nnc(-c2ccco2)c(-c2ccco2)n1 | 72.2% (active)
COc1ccc(/C=C2\SC(=S)N(CCC(=O)Nc3cccc(C(=O)O)c3)C2=O)cc1OC | 15.4% (inactive)
CCOc1ccc(C(C(=O)NCCOC)N(CCOC)C(=O)CCC(=O)Nc2ccccn2)cc1 (configuration not stated) | -24.9% (inactive)
O=C(N/N=C/c1ccco1)c1csc2c1CCCC2 | -7.05% (inactive)
COC(=O)COc1ccc2c(c1C)O/C(=C\c1ccco1)C2=O | -11.8% (inactive)
NS(=O)(=O)c1ccc(-c2ccc(/C=C3\SC(=O)NC3=O)o2)cc1 | 1.16% (inactive)
O=c1c2c(-c3ccccc3)ccnc2[nH]n1-c1ccccc1 | 1.8% (inactive)
COc1ccc(/C=C(\NC(=O)c2ccc(OCC(C)C)cc2)C(=O)OCc2ccco2)cc1 | -43.9% (inactive)
Cc1ccc(S(=O)(=O)N/N=C\c2cc3c(cc2[N+](=O)[O-])OCO3)cc1 | 14.6% (inactive)
COc1cccc(CNC(=O)c2nnn(CC(=O)Nc3cc(Cl)ccc3C)c2N)c1 | 9.61% (inactive)
COc1ccccc1C1/C(=C(/O)c2ccc(OC(C)C)cc2)C(=O)C(=O)N1c1cc(C)on1 (configuration not stated) | -26.4% (inactive)
Cc1ccc(SC(CC(=O)c2ccc(C(C)(C)C)cc2)C(=O)O)cc1 (configuration not stated) | -10.2% (inactive)
CCOC(=O)c1ccccc1N1C(=O)C2Sc3[nH]c(=O)sc3C(/C=C/c3ccccc3)C2C1=O (configuration not stated) | -46.6% (inactive)
Nc1ccc2nc3c(=O)[nH]c(=S)[nH]c3nc2c1 | -8.12% (inactive)
COc1cc(C2C(C(=O)c3ccco3)=C(O)C(=O)N2c2cc(C)on2)ccc1OCc1ccccc1 (configuration not stated) | -1.69% (inactive)
CCOC(=O)c1nnn(-c2nc(OC)nc(N(C)C)n2)c1-c1ccccc1 | -39.7% (inactive)

Compound | inhibition
Cc1ccc(C(CC(=O)O)Nc2nc(N3CCCCC3)nc(N3CCCCC3)n2)cc1 (configuration not stated) | -62.5% (inactive)
Cc1ccc(C(=O)O)cc1-c1ccc(/C=C2\SC(=O)N(CC(=O)Nc3ccc4c(c3)OCO4)C2=O)o1 | 1% (inactive)
COc1cc(/C=C2/C(=O)NN(c3cccc(Cl)c3)C2=O)cc(Br)c1O | 8.6% (inactive)
Cc1ccc(OCC(=O)c2cc(C)n(Cc3ccco3)c2C)c([N+](=O)[O-])n1 | -9.01% (inactive)
CC(C)c1ccc(Nc2nnc(SCC(=O)c3nnc(-c4ccccc4)o3)s2)cc1 | 8.51% (inactive)
S=C(NCCc1ccccc1)N1CCCCC1 | -0.28% (inactive)
CN(C)c1ccc(N/C=C/C(=O)C(F)(F)F)cc1 | 17.8% (inactive)
Cc1[nH]n(C(N)=S)c(=O)c1N=Nc1ccc(Cl)cc1Cl | -8.84% (inactive)
Fc1ccc(-c2ccc(-c3nn4c(-c5ccco5)nnc4s3)o2)cc1 | -13.2% (inactive)
Cc1nn2c(c1-c1ccccc1)N=C(c1ccco1)CC2c1ccccc1 (configuration not stated) | -5.96% (inactive)
Cc1ccc(-c2nn(-c3ccccc3)cc2/C=C2\SC(=S)N(CCCCCC(=O)O)C2=O)o1 | 9.08% (inactive)
O=[N+]([O-])c1cc(Cl)cc(/C=N/NC(=S)Nc2cc(S(=O)(=O)N3CCOCC3)ccc2Cl)c1O | -2.03% (inactive)
Cc1cc(C)c2nc(-c3ccco3)cc(C(=O)O)c2c1 | -5.42% (inactive)
O=C1NN(c2ccccc2)C(=O)/C1=C/c1ccc(-c2cccc(C(=O)O)c2)o1 | -0.74% (inactive)
CCN(CC)CCOc1ccc2c(c1)C(=NNC(=O)c1ccccn1)c1cc(OCCN(CC)CC)ccc1-2 | 94.3% (active)
O=c1nc2s/c(=C\c3ccco3)c(=O)n2nc1Cc1ccccc1 | 7.7% (inactive)
CC(C)c1ccc(C2C(C(=O)c3ccco3)=C(O)C(=O)N2CC2CCCO2)cc1 (configuration not stated) | -21.9% (inactive)
c1ccc(CSc2nnc(-c3ccco3)c(-c3ccco3)n2)cc1 | 32.8% (inactive)
CCOC(=O)c1c(-c2ccccc2)oc2cc(Br)c(O)c(C=O)c12 | 85% (active)
N#C/C=C(/c1ccc(F)cc1)N1CCOCC1 | 14% (inactive)
CC(=O)C1=C(O)C(=O)N(c2ccc(Br)cc2)C1c1ccc([N+](=O)[O-])cc1 (configuration not stated) | -11.1% (inactive)
CNS(=O)(=O)c1cccc(C(=O)NC2CCCc3ccccc32)c1 (configuration not stated) | -7.17% (inactive)
CSc1c(SCc2ccccc2)cnn(Cc2ccccc2)c1=O | -16.1% (inactive)
O=C(N/N=C/c1ccc([N+](=O)[O-])o1)c1cn(-c2ccccc2)nc1-c1ccc(F)cc1 | 10.7% (inactive)
COc1ccc(NC(=O)CSc2ccc(-c3ccco3)nn2)c(OC)c1 | 0.58% (inactive)
Cc1ccccc1Nc1nnc(SCC(=O)c2cc3ccccc3o2)s1 | -3.69% (inactive)
